Hits are enriched below; roughly 10% of the tested compounds scored in any of these assays.
G9a inh – qHTS Assay for Inhibitors of Histone Lysine Methyltransferase G9a. Histone-lysine N-methyltransferase EHMT2 (Homo sapiens), Q96KQ7. G9a H3K9 monomethylation, AlphaScreen, 2 h. 350,000 tested, 8.8% active. Potency, µM (series often up to 102 µM), inactives show top-dose activity, negative = inhibition, actives largely listed as inhibitors; note: potency is the fitted concentration of half-maximal effect; % is set by controls: 0 for no effect and ±100 for the full control effect; nearly all actives have a fitted effect of over 75% in size
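AlphaScreen read-out: biotin-H3K9 peptide (500 nM) methylation by 20 nM enzyme with 20 uM SAM, 2 h at room temperature after 15 min compound preincubation; anti-monomethyl H3K9 antibody plus donor/acceptor beads, 10 min dark.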
Six1-Eya2 blk – qHTS Assay for Inhibitors of the Six1/Eya2 Interaction | activity change, % (no concentration beside the values) | AlphaScreen GST-Six1/His-Eya2 binding, biochemical; active compounds read low | 360,000 tested, 0.56% active; in the data active = activity change below about -65%; inconclusive = mostly about -30% to -63%; note: % is set by controls: 0 for no effect and ±100 for the full control effect
Target sequence (O00167 whole entry, looked up): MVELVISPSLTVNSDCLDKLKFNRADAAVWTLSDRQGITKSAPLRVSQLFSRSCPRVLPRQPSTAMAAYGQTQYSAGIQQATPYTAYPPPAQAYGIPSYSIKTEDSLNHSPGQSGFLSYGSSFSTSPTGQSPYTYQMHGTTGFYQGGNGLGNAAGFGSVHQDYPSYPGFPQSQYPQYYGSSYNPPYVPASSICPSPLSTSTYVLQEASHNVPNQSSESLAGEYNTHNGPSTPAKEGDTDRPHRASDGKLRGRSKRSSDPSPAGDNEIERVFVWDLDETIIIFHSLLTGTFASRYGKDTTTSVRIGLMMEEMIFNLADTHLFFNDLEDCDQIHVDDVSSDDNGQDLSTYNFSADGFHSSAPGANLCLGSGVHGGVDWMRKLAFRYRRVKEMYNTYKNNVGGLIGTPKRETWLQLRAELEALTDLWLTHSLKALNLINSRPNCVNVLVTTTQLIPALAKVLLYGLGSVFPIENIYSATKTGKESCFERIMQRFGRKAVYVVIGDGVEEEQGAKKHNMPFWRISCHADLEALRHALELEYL
Target sequence (Q15475 whole entry, looked up): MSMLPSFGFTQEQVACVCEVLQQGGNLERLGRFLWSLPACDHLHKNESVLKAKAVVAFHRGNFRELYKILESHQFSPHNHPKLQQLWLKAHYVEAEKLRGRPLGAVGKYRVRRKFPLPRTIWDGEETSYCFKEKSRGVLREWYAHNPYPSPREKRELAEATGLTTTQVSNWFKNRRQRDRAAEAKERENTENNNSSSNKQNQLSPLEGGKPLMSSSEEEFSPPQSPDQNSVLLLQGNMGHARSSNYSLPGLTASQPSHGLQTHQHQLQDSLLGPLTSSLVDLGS
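AlphaScreen luminescence read after one hour at 37 °C in darkness. Pin-transferred compounds met GST-Six1 and His-Eya2 protein (5X stock 250 nM/500 nM) plus glutathione donor and Ni-chelate acceptor beads (5X, 50 ug/mL).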
BAZ2B block – qHTS Assay for Inhibitors of BAZ2B; Bromodomain adjacent to zinc finger domain protein 2B (Homo sapiens), Q9UIF8; AlphaScreen BAZ2B-H3K14Ac peptide displacement; Potency, µM (highest dose often 114 µM), for the others: at the top dose activity change, negative = inhibition, actives largely listed as inhibitors; 360,000 tested, 4.4% active; AID 504333, 2011; note: potency is the fitted concentration of half-maximal effect; % is set by controls: 0 for no effect and ±100 for the full control effect; nearly all actives have a fitted effect of over 60% in size
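BAZ2B (50 nM) with biotin-H3(5-23)K14Ac peptide (50 nM) in PBS pH 7.4, 0.01% Tween-20, preformed 30 min, then compound 30 min at room temperature; top concentration 110uM. AlphaScreen streptavidin donor/nickel chelate acceptor beads (10 ug/mL final), 20 min dark, signal read.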
CtBP-E1A inh – qHTS Assay for Inhibitors of the CtBP/E1A Interaction; AlphaScreen GST-E1A/His-CtBP binding, 1536-well; active compounds read low; activity change, % (no concentration beside the values); 340,000 tested, 0.49% active; AID 651724, 2012; in the data active = activity change below about -65%; inconclusive = mostly about -30% to -63%; note: % is set by controls: 0 for no effect and ±100 for the full control effect
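Steps: dispense buffer (Tris pH 8.0, NaCl 300 mM, TCEP 1 mM, BSA, Tween 20); add 5X protein mix (GST-E1A, His-CtBP, 125 nM each); pin 23 nL compound; 2 h at 37 °C, dark; add 5X beads (50 ug/mL); 1 h; read.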
HP1b chromo inh – HTS for Inhibitors of HP1-beta Chromodomain Interactions with Methylated Histone Tails. Chromobox protein homolog 1 (Homo sapiens), P83916. AlphaScreen HP1-beta / biotin-H3K9me3 peptide binding. Potency, µM (top dose mostly 114 µM), inactives show top-dose activity change, negative = inhibition, most hits filed as inhibitors. 390,000 tested, 0.56% active. AID 540317, 2011; note: potency is the fitted concentration of half-maximal effect; nearly all actives have a fitted effect of over 70% in size
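Compound inhibition of the preformed complex between 50 nM HP1-beta and 50 nM biotinylated H3K9me3 peptide was read by AlphaScreen. Buffer was PBS pH 7.4 with 0.01% Tween-20. Incubations ran 30 min at room temperature, with 10 ug/mL donor/acceptor beads.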
JMJD2A Tudor inh – qHTS Assay for Inhibitors of JMJD2A-Tudor Domain. AID 504339, 2011. Lysine-specific demethylase 4A (Homo sapiens), O75164. Potency, µM (series often up to 114 µM), without a hit: top-dose activity change, negative = inhibition, usual class: inhibitors. 390,000 tested, 4.4% active. AlphaScreen JMJD2A-Tudor / H3K4me3 peptide binding; note: potency is the fitted concentration of half-maximal effect; % is set by controls: 0 for no effect and ±100 for the full control effect; nearly all actives have a fitted effect of over 50% in size
Numbers without * were called inactive; ? = inconclusive; nt = not tested or not shown; ! = not active in a repeat; [ ] = dose if it differs, or a comment. Unless noted, calls come from the whole dose curve; as a rule, active = well fitted inhibition curve with a large enough effect; inconclusive = small, poorly fitted or top-dose-only effect; inactive = no such curve, though single readings can be large or run the other way.

SMILES	G9a inh	Six1-Eya2 blk	BAZ2B block	CtBP-E1A inh	HP1b chromo inh	JMJD2A Tudor inh
O=C1OC(=O)c2c(Br)c(Br)c(Br)c(Br)c21	-24%[0.501 µM]	0	?	-4	46%	?
Cc1ccccc1N1C(=O)NC(=O)/C(=C\c2cnn(-c3ccccc3)c2)C1=O	?	-11	6%	4	34%	-29%
CC1C2Cc3ccc(O)cc3[C@]1(C)CCN2CCc1ccccc1 (some centres not stated)	nt	1	nt	-9	21%	?
Cc1cc(OCC(=O)N2CCCN(C)CC2)ccc1Cl	4%	1	2%	8	25%	-10%
CC(=O)c1c(COC(=O)c2cccnc2)nc2ccccc2[n+]1[O-]	10µM*	5	5%	6	28%	-9%
O=[N+]([O-])c1cc(O)c(O)c([N+](=O)[O-])c1	7.9µM*!	-27	?	-12	20%	-21%
Clc1ccc2[nH]c3c(c2c1)CCNC3	79µM*	-1	-26%	-15	15%	-18%
CC1O[C@@H](OC2CC[C@@]3(C=O)C4CC[C@]5(C)C(C6=CC(=O)OC6)CC[C@@]5(O)C4CC[C@]3(O)C2)C(O)C(O)C1O (some centres not stated)	-30%[2.33 µM]	nt	nt	nt	nt	nt
C[N+]12CCC(CC1)C(C#N)(N1CCOCC1)C2 (configuration not stated)	50µM*	4	1%	-3	21%	?
O=S1(=O)N(Cc2ccccc2)CCCN1Cc1ccc(F)cc1Cl	73%[59 µM]	nt	99%	nt	130%	92%
C/C(=N\NC(=O)c1ccccc1O)c1c(O)n(Cc2ccccc2)c(=O)[nH]c1=O	nt	-22	5%	1	28%	-16%
C=CCN1C(=O)NC(=O)/C(=C/c2c(CCN(C)C(=O)c3ccccc3)cc3c(c2OC)OCO3)C1=O	?	5	-37%	6	41%	-20%
CCCCn1c(O)c(/C=N/NC(=O)c2ccncc2)c(=O)[nH]c1=S	-4%	-85*	79µM*	-29	57%	-28%
Nc1c2c(nc3sc4c(c13)CCCC4)CCCCC2	?	5	-8%	-3	-33%	79µM*
CC(N)Cc1ccccc1Sc1ccc(O)cc1 (configuration not stated)	35µM*	nt	-5%[57.1 µM]	nt	nt	nt
CCC(=NCCCN(CC)CC)c1c(O)n(C2CCCCC2)c(=O)[nH]c1=O	56µM*	-1	-4%	2	32%	-5%
N#CC(C#N)=Cc1ccc([N+](=O)[O-])c(O)c1	8.9µM*	nt	nt	nt	nt	nt
C=CC[N+]1(C)CCC23c4c5ccc(O)c4O[C@H]2C(=O)CC[C@@]3(O)C1C5 (some centres not stated)	31%[59 µM]	nt	nt	nt	nt	nt
c1cc(CN2CCC3(CCNCC3)CC2)ccn1	-15%[12.7 µM]	nt	nt	nt	nt	nt
C[C@H]1CN([C@@H](C)CO)C(=O)c2cc(NC(=O)Nc3cccc4ccccc34)ccc2O[C@@H]1CN(C)Cc1ccc(-c2ccccc2)cc1	nt	-10	nt	-2	-5%	?
Cc1oc(-c2ccccc2Cl)nc1CN1C(=O)CN=C(c2ccccc2)c2cc(Cl)ccc21	-34%[59 µM]	nt	-5%	nt	34%	-10%
Nc1ncnc2c1ncn2[C@@H]1O[C@H](COP(=O)(O)CP(=O)(O)OP(=O)(O)O)[C@@H](O)[C@H]1O	13µM*!	nt	nt	nt	nt	nt
CON(C)C(=O)Nc1ccc(Cl)cc1	-43%[59 µM]	3	5%	6	14%	-9%
COC(=O)c1nc(-c2ccc3c(n2)C(=O)C(N)=C(OC)C3=O)c(N)c(-c2ccc(OC)c(OC)c2O)c1C	10µM*	12	?	-19	-4%	-31%
COC1CC(=C(c2cccs2)c2cccs2)C[N+](C)(C)C1 (configuration not stated)	-9%[12.7 µM]	nt	nt	nt	nt	nt
SMILES	G9a inh	Six1-Eya2 blk	BAZ2B block	CtBP-E1A inh	HP1b chromo inh	JMJD2A Tudor inh
CC1=NN=C(c2ccc(N)cc2)c2cc3c(cc2C1)OCO3	7.5µM*!	6	?	-22	23%	?
NC(=O)[C@@H]1CCCN1C(=O)[C@H](Cc1ccccc1)NC(=O)[C@@H]1CCCN1C(=O)[C@@H](N)Cc1ccc(O)cc1	27%[59 µM]	nt	nt	nt	nt	nt
Oc1ccc(C[C@H]2NCCc3cc(O)c(O)cc32)cc1O	?	-5	-19%	5	79µM*	40µM*
COc1ccc(CC2C(=O)N(C)C(=O)N(C)C2=O)c(OC)c1	?	19	5%	-9	51%	-12%
O=C(Cc1ccccc1)N1CCN(CC2CC3C=CC2C3)CC1 (configuration not stated)	?	0	32µM*	9	50µM*	4.5µM*
Clc1ccc2sc(C3CCNCC3)nc2c1	45µM*	7	2%	-6	-7%	-17%
CCCN1CCCC2Cc3[nH]ncc3CC21 (configuration not stated)	50µM*	nt	nt	nt	nt	nt
c1cncc([C@@H]2CCCCN2)c1	-2%[21.5 µM]	nt	nt	nt	nt	nt
Cc1cccc2c1=NC(=O)/C(=C/c1c(O)[nH]c(=O)[nH]c1=O)C=2	10µM*	9	?	2	9%	-21%
Cc1nc2cnc(N3CCNCC3)nc2n(C)c1=O	0%[12.7 µM]	nt	nt	nt	nt	nt
Cc1ccc(-n2c(O)c(/C=N/Nc3ccccc3)c(=O)[nH]c2=O)cc1C	7.9µM*	-11	-24%	0	25%	-24%
COc1ccc(OCC(=O)N2CCN(CC3CC4C=CC3C4)CC2)cc1 (configuration not stated)	18µM*	2	50µM*	0	?	5.6µM*

High-throughput results as filed in PubChem BioAssay.
